PubChem BioAssay (NCATS)
Inconclusive results are not listed. The source made the active and inactive calls. The call rests on the fitted dose curve; in most records, active means well fitted curve in the direction sought with a large enough effect; inconclusive means small, poorly fitted or top-dose-only effect, or another doubt; inactive means no such curve, though single readings can be large; an effect the other way counts as inactive or inconclusive.

Columns and labels:
[1] = Quantitative High-Throughput drug screen in 47 multiple myeloma cell lines against the NCATS MIPE library collection: EJM_DSMZ cell viability assay (AID 1918926; further: nearly all actives have a fitted effect of over 30% in size; further: potency means the concentration at half of the fitted maximal effect)
Summary of the method: (§1)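 Primary qHTS used for cherry-picking: cells at 500/well, library compounds for 48 h (37C, 5% CO2), luminescent ATP assay.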

[2] = Quantitative High-Throughput drug screen in 47 multiple myeloma cell lines against the NCATS MIPE library collection: AMO1_DSMZ cell viability assay (AID 1918927; further: nearly all actives have a fitted effect of over 30% in size)
Summary of the method: as §1

[3] = Quantitative High-Throughput drug screen in 47 multiple myeloma cell lines against the NCATS MIPE library collection: ARD_JJKsccE7 cell viability assay (AID 1918929; further: potency means the concentration at half of the fitted maximal effect)
Summary of the method: as §1

[4] = Quantitative High-Throughput drug screen in 47 multiple myeloma cell lines against the NCATS MIPE library collection: Karpas620_DSMZ cell viability assay (AID 1918959); further: nearly all actives have a fitted effect of over 30% in size; further: potency means the concentration at half of the fitted maximal effect
Summary of the method: (§2)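 Approved and investigational drugs from MIPE 4.0 were added by pin tool to 500 cells per well. After 48 hours at 37C, ATP-based CellTiter-Glo luminescence indicated remaining viability.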

[5] = Quantitative High-Throughput drug screen in 47 multiple myeloma cell lines against the NCATS MIPE library collection: KMM1_JCRB cell viability assay (AID 1918960); further: nearly all actives have a fitted effect of over 30% in size; further: potency means the concentration at half of the fitted maximal effect
Summary of the method: (§3)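 500 cells/well; MIPE 4.0 library pinned in; 48 h, 37 °C, 5% CO2; CellTiter-Glo ATP luminescence. Controls: DMSO = 100% viability, medium only = 0%.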

[6] = Quantitative High-Throughput drug screen in 47 multiple myeloma cell lines against the NCATS MIPE library collection: Karpas417_ECACC cell viability assay (AID 1918961); settings: Karpas417 myeloma viability, CellTiter-Glo ATP luminescence, 48 h; viability (% of DMSO): at 45.8 µM (top of the series)
Summary of the method: (§4)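 Inhibition of cell viability is measured here. Each line was plated at 500 cells per well, treated with MIPE 4.0 drugs, kept 48 hours at 37C, then assayed for ATP content by CellTiter-Glo luminescence.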

[7] = Quantitative High-Throughput drug screen in 47 multiple myeloma cell lines against the NCATS MIPE library collection: KHM11_PLB cell viability assay (AID 1918962); further: nearly all actives have a fitted effect of over 35% in size; further: potency means the concentration at half of the fitted maximal effect
Summary of the method: as §2

[8] = Quantitative High-Throughput drug screen in 47 multiple myeloma cell lines against the NCATS MIPE library collection: JIM3_ECACC cell viability assay (AID 1918963; further: nearly all actives have a fitted effect of over 35% in size; further: potency means the concentration at half of the fitted maximal effect)
Summary of the method: as §2

[9] = Quantitative High-Throughput drug screen in 47 multiple myeloma cell lines against the NCATS MIPE library collection: INA6_PLB cell viability assay (AID 1918965; further: nearly all actives have a fitted effect of over 55% in size; further: potency means the concentration at half of the fitted maximal effect)
Summary of the method: as §4

[10] = Quantitative High-Throughput drug screen in 47 multiple myeloma cell lines against the NCATS MIPE library collection: H1112_PLB cell viability assay (AID 1918967; further: nearly all actives have a fitted effect of over 30% in size; further: potency means the concentration at half of the fitted maximal effect)
Summary of the method: as §1

[11] = Quantitative High-Throughput drug screen in 47 multiple myeloma cell lines against the NCATS MIPE library collection: Karpas25_ECACC cell viability assay (AID 1918968; further: nearly all actives have a fitted effect of over 35% in size; further: potency means the concentration at half of the fitted maximal effect)
Summary of the method: as §1

[12] = Quantitative High-Throughput drug screen in 47 multiple myeloma cell lines against the NCATS MIPE library collection: KMS27_JCRB cell viability assay (AID 1918970); further: nearly all actives have a fitted effect of over 30% in size
Summary of the method: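 CellTiter-Glo luminescence after 48 h drug exposure at 37 °C; 500 cells/well, 1536-well format, pin-tool compound addition; DMSO = 100%, media-only = 0% viability.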

[13] = Quantitative High-Throughput drug screen in 47 multiple myeloma cell lines against the NCATS MIPE library collection: KMS12PE_JCRB cell viability assay (AID 1918972); further: nearly all actives have a fitted effect of over 30% in size; further: potency means the concentration at half of the fitted maximal effect
Summary of the method: as §4

[14] = Quantitative High-Throughput drug screen in 47 multiple myeloma cell lines against the NCATS MIPE library collection: KMS26_JCRB cell viability assay (AID 1918975); further: nearly all actives have a fitted effect of over 45% in size; further: potency means the concentration at half of the fitted maximal effect
Summary of the method: (§5)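 Relative luminescence from CellTiter-Glo served as the viability signal, referenced to DMSO-treated (100%) and cell-free medium (0%) controls. Treatment lasted 48 hours at 37C with 500 cells per well.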

[15] = Quantitative High-Throughput drug screen in 47 multiple myeloma cell lines against the NCATS MIPE library collection: ARP1_JJKsccF8 cell viability assay (AID 1918928; further: nearly all actives have a fitted effect of over 40% in size; further: potency means the concentration at half of the fitted maximal effect)
Summary of the method: as §3

[16] = Quantitative High-Throughput drug screen in 47 multiple myeloma cell lines against the NCATS MIPE library collection: JIM1_ECACC cell viability assay (AID 1918964; further: potency means the concentration at half of the fitted maximal effect)
Summary of the method: as §1

[17] = Quantitative High-Throughput drug screen in 47 multiple myeloma cell lines against the NCATS MIPE library collection: JJN3_DSMZ cell viability assay (AID 1918966; further: nearly all actives have a fitted effect of over 50% in size; further: potency means the concentration at half of the fitted maximal effect)
Summary of the method: as §1

[18] = Quantitative High-Throughput drug screen in 47 multiple myeloma cell lines against the NCATS MIPE library collection: KMS12BM_JCRB cell viability assay (AID 1918971); further: nearly all actives have a fitted effect of over 35% in size; further: potency means the concentration at half of the fitted maximal effect
Summary of the method: as §5

[19] = Quantitative High-Throughput drug screen in 47 multiple myeloma cell lines against the NCATS MIPE library collection: KMS20_JCRB cell viability assay (AID 1918973); further: nearly all actives have a fitted effect of over 45% in size; further: potency means the concentration at half of the fitted maximal effect
Summary of the method: as §1

[20] = Quantitative High-Throughput drug screen in 47 multiple myeloma cell lines against the NCATS MIPE library collection: KMS21BM_JCRB cell viability assay (AID 1918974); settings: ATP luminescence, 48 h; viability: at 45.8 µM (top of the series)
Summary of the method: as §1

O=C(O)c1cc(=O)[nH]c(=O)[nH]1
inactive: Potency [1] | Potency [2] | Potency [3] | Potency [4] | Potency [5] | Potency [6] | Potency [7] | Potency [8] | Potency [9] | Potency [10] | Potency [11] | Potency [12] | Potency [13] | Potency [14]

N=C(N)c1ccc(OCCCCCOc2ccc(C(=N)N)cc2)cc1
active: Potency [1] 14.8 µM | Potency [15] 16.6 µM | Potency [5] 5.26 µM | Potency [7] 3.32 µM | Potency [9] 3.72 µM | Potency [17] 16.6 µM | Potency [11] 2.96 µM | Potency [18] 5.9 µM | Potency [13] 5.9 µM | Potency [19] 10.5 µM
inactive: Potency [3] | Potency [16] | Potency [12]

COC(=O)Nc1nc2ccc(C(=O)c3ccccc3)cc2[nH]1
active: Potency [1] 4.69 µM | Potency [15] 0.743 µM | Potency [8] 2.96 µM | Potency [9] 1.18 µM | Potency [17] 2.64 µM | Potency [10] 2.64 µM | Potency [11] 3.72 µM | Potency [14] 8.33 µM

CN(C)c1ccc(C(=C2C=CC(=[N+](C)C)C=C2)c2ccc(N(C)C)cc2)cc1
active: Potency [1] 0.148 µM | Potency [15] 0.166 µM | Potency [3] 0.526 µM | Potency [7] 0.0166 µM | Potency [16] 0.105 µM | Potency [9] 0.0093 µM | Potency [10] 0.0372 µM | Potency [11] 0.0118 µM | Potency [18] 0.0662 µM | Potency [13] 0.0093 µM | Potency [14] 0.166 µM

Nc1nc(N)nc(-c2cc(Cl)ccc2Cl)n1
inactive: Potency [1] | Potency [15] | Potency [5] | Potency [6] | Potency [7] | Potency [8] | Potency [10] | Potency [12] | Potency [13]

O=C(O)c1cn(C2CC2)c2cc(N3CCNCC3)c(F)cc2c1=O
inactive: Potency [1] | Potency [15] | Potency [4] | Potency [5] | Potency [8] | Potency [16] | Potency [17] | Potency [10] | Potency [13]

CC(C)NCC(O)c1ccc(NS(C)(=O)=O)cc1 (stereo not given)
inactive: Potency [1] | Potency [3] | Potency [5] | Potency [6] | Potency [7] | Potency [8] | Potency [10] | Potency [12] | Potency [18] | Potency [13]

CCn1cc(C(=O)O)c(=O)c2cc(F)c(N3CCN(C)CC3)cc21
active: Potency [3] 0.0132 µM
inactive: Potency [1] | Potency [4] | Potency [6] | Potency [8] | Potency [10] | Potency [11] | Potency [12] | Potency [13] | Potency [14]

CNS(=O)(=O)Cc1ccc2[nH]cc(CCN(C)C)c2c1
active: viability (% of DMSO) [6] 103%
inactive: Potency [1] | Potency [2] | Potency [5] | Potency [8] | Potency [16] | Potency [10] | Potency [12] | Potency [18] | Potency [13] | Potency [19] | Potency [14]

O=P(O)(O)C(O)(Cc1cccnc1)P(=O)(O)O
inactive: Potency [1] | Potency [2] | Potency [4] | Potency [5] | Potency [7] | Potency [8] | Potency [10] | Potency [12] | Potency [13]
active: Potency [14] 0.0017 µM

O=C(NCC1CN(c2ccc(N3CCOCC3=O)cc2)C(=O)O1)c1ccc(Cl)s1 (stereo not given)
active: Potency [3] 23.5 µM | Potency [11] 16.6 µM
inactive: Potency [1] | Potency [8] | Potency [10] | Potency [18] | Potency [14]

CO[C@@H]1[C@@H](OC(N)=O)[C@@H](O)[C@H](Oc2ccc3c(O)c(NC(=O)c4ccc(O)c(CC=C(C)C)c4)c(=O)oc3c2C)OC1(C)C
inactive: Potency [10]
active: Potency [1] 5.26 µM | Potency [15] 0.935 µM | Potency [7] 2.64 µM | Potency [8] 5.26 µM | Potency [11] 5.9 µM | Potency [18] 2.96 µM | Potency [14] 9.35 µM

CC1=CC(=O)c2ccccc2C1=O
inactive: Potency [3] | Potency [5] | Potency [16] | Potency [13]
active: Potency [1] 20.9 µM | Potency [15] 16.6 µM | Potency [4] 14.8 µM | Potency [8] 23.5 µM | Potency [9] 8.33 µM | Potency [10] 20.9 µM | Potency [11] 9.35 µM | Potency [14] 10.5 µM

CCn1cc(C(=O)O)c(=O)c2cc(F)c(N3CCNCC3)nc21
inactive: Potency [1] | Potency [4] | Potency [5] | Potency [7] | Potency [8] | Potency [9] | Potency [17] | Potency [10] | Potency [11] | Potency [12] | Potency [19]

CCN(C)C(=O)Oc1cccc([C@H](C)N(C)C)c1
inactive: Potency [1] | Potency [15] | Potency [8] | Potency [16] | Potency [9] | Potency [10] | Potency [11] | Potency [13]
active: Potency [4] 0.0332 µM

Cc1ncc([N+](=O)[O-])n1CCO
inactive: Potency [1] | Potency [15] | Potency [4] | Potency [5] | Potency [8] | Potency [9] | Potency [17] | Potency [10] | Potency [11] | Potency [12] | Potency [13] | Potency [20]
